Results: paper PMC9574860, “Chemical Toolkit for PARK7: Potent, Selective, and High-Throughput” (Journal of Medicinal Chemistry, 2022)
Screen size: about 7,900 compounds; about 400 (5.1%) showed an effect of 50% or more. The full list was thinned out, with strong results kept by preference.

These compounds were tested against Parkinson's disease protein 7 (PARK7/DJ1) (human, UniProt Q99497) (assay: primary screen, percent inhibition; read as competition with a fluorescent probe by fluorescence polarization; higher = more effect of the substance). Conditions: 100 µM.
Parkinson's disease protein 7 (PARK7/DJ1), sequence (Q99497 whole entry, looked up, the tested form may be a part): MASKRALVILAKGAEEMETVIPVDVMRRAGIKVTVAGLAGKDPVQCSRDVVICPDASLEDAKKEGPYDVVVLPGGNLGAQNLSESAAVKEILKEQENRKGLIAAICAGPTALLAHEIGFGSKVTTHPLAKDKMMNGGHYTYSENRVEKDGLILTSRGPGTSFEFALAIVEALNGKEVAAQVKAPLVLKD
Summary of the method: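 Fluorescence-polarization probe displacement (JYQ-107, 20 nM final, 2 h) after 2 h preincubation of PARK7 (0.2 μM final) with each fragment at 100 μM final. Read-out ex/em 480/520 nm; remaining activity derived from FP signal loss relative to reference controls.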

| Compound | Inhibition % |
| --- | --- |
| c1ncc(C2OCCO2)s1 | 38.6% |
| CNC(=O)Oc1cccc(N)c1 | 20.5% |
| CCCc1nnc(NS(=O)(=O)c2ccc(S(=O)(=O)F)cc2)o1 | 49.9% |
| CC1(C)OB(c2ccncc2)OC1(C)C | 4.41% |
| O=C(CCl)N1CCC(c2ccccc2)=N1 | 90.5% |
| CC(CNc1nccnc1C#N)c1ccc(F)c(F)c1 (centres unmarked) | 22.4% |
| Sc1nnnc2ccccc12 | 3.52% |
| C=CC(=O)N1CCN(S(=O)(=O)CC)C[C@H]1C | 12.6% |
| O=C(CCl)Nc1ccc2c(c1)OCCO2 | 55% |
| CC(=O)NCCc1ccc(C(=O)CCl)s1 | 90.4% |
| C=CC(=O)N1CCN(c2ccc(C)o2)C(=O)C1 | 5.39% |
| Cn1cc(B2OC(C)(C)C(C)(C)O2)cn1 | 4.89% |
| O=C(O)CCc1ccc(S(=O)(=O)F)cc1 | 82.3% |
| NC(=O)c1ccccc1NC(=O)CCl | 0.06% |
| N#Cc1ccc(C(=O)CCl)cc1 | 18.8% |
| CCc1nc(C#N)cc(NC2CSC2)n1 | -3.02% |
| CN1CCOC(CNS(=O)(=O)C=Cc2ccccc2)C1 (centres unmarked) | 6.48% |
| CC(C(=O)NC1CC1c1ccccc1)N1C(=O)CCC1=O (centres unmarked) | 14.1% |
| CCCOc1cc(C)c(C)cc1S(=O)(=O)n1ccnc1C | 8.09% |
| O=C(N1CCC1c1ccccc1)n1ccnc1 (centres unmarked) | 11.7% |
| C=CC(=O)NCC1CC(C)OC(C)C1 (centres unmarked) | 11.1% |
| CC1CC(Sc2ccccn2)C(=O)O1 (centres unmarked) | 5.37% |
| CC(=O)NCc1ccc(C(=O)CCl)o1 | 92.2% |
| CC(C)C(=O)Nc1ccc(CNC(=O)n2ccnc2)cc1 | 0.0136% |
| Cc1cscc1NS(=O)(=O)c1cccc(S(=O)(=O)F)c1 | 98.1% |

| Compound | Inhibition % |
| --- | --- |
| O=C(Cn1ncc2ccccc21)Nc1cccc(S(=O)(=O)F)c1 | 94.6% |
| O=C(CCl)Nc1ccc2c(c1)oc1ccccc12 | 62.9% |
| N#Cc1cn(CCS)c(=O)[nH]c1=O | 75.1% |
| CSC1(C(=O)Nc2cccc(S(=O)(=O)F)c2)CC1 | 101% |
| CCC(C#N)NS(=O)(=O)c1ccc(S(=O)(=O)F)cc1 (centres unmarked) | 31.6% |
| Cc1cc(NS(=O)(=O)C2=CCCCC2)c[nH]c1=O | 48.5% |
| O=C(CS)Nc1ccccc1 | 50.4% |
| CC(CC(O)c1ccc(F)cc1)Nc1ccc(C#N)nc1 (centres unmarked) | 9.7% |
| O=C(CCl)N(Cc1ccco1)CC(F)(F)F | 11.9% |
| O=C(CCl)c1ccc(O)cc1 | 86.7% |
| NC(=O)c1ccsc1NC(=O)CCCl | 9.06% |
| O=C(CCl)N1CCOC(c2ccc(F)cc2)C1 (centres unmarked) | 95.3% |
| CC(NC(=O)CCl)c1ccc(Cl)cc1 (centres unmarked) | 6.77% |
| C=CC(=O)NC1CC(OC)C1(C)C (centres unmarked) | -3.29% |
| C=CC(=O)Nc1cnn(C2CCOCC2)c1C | 8.19% |
| CN(Cc1cccc(F)c1)S(=O)(=O)F | 8.98% |
| CCCC(NC(=O)CCl)c1ccccc1 (centres unmarked) | 14.5% |
| COC1CCN(c2nc(C#N)ccc2C)CC1 | 71.3% |
| C=CC(=O)N1CCN(C)c2cc(F)ccc21 | 14.6% |
| O=C(CCl)c1ccc2[nH]c(=O)[nH]c2c1 | 63.2% |
| N#CC1(NS(=O)(=O)c2ccc(S(=O)(=O)F)cc2)CCC1 | 31.4% |
| CC(C)c1ccc(NC(=O)Cn2cnc(C#N)n2)cc1 | 22.6% |
| C=CC(=O)N[C@H]1C[C@H](C)S(=O)(=O)c2sccc21 | 7.51% |
| O=C1CC2(CCCC2)N1 | 4.3% |
| C=CC(=O)NC1CCCN(c2cccnc2)C1=O (centres unmarked) | 15.4% |

| Compound | Inhibition % |
| --- | --- |
| C=CC(=O)N1CCCC(n2ccnn2)CC1 (centres unmarked) | 11.9% |
| Cc1ccnc(NS(=O)(=O)c2ccc(S(=O)(=O)F)cc2)n1 | 36.3% |
| Cc1csc(C(C#N)=Cc2cnn(C)c2)n1 | 11.9% |
| CN(C(=O)CC1OCCCO1)C1CCCCC1 | 3.82% |
| CC(c1cc2ccccc2o1)N(C)C(=O)CCl (centres unmarked) | 96.1% |
| O=C(CCl)NCC#Cc1ccccc1 | 1.08% |
| c1cc(OCC2CO2)c2cc[nH]c2c1 (centres unmarked) | -2.42% |
| C=CC(=O)N1CCC(CN(C)Cc2scnc2C)C1 (centres unmarked) | 13.2% |
| CC(C#N)NS(=O)(=O)c1cccc(S(=O)(=O)F)c1 (centres unmarked) | 102% |
| C=CC(=O)NC1COCc2ccccc21 (centres unmarked) | 9.84% |
| Cc1oncc1Cn1c(-c2ccncc2)noc1=O | 59.3% |
| COc1ccccc1C(C)N(C)C(=O)CCl (centres unmarked) | 31.5% |
| Cc1nc(C#N)c(N2CCN(C(=O)CCl)CC2)o1 | 38.4% |
| Cc1nc(C(C)(C)C)nc(S)c1C(=O)O | 1.97% |
| Cc1cccc(-n2nnnc2SC2CC(C)OC2=O)c1 (centres unmarked) | 3.51% |
| OB(O)c1ccc(OCC2CCCCO2)cc1 (centres unmarked) | 27.9% |
| C=CC(=O)N1CCCN(Cc2nccn2C)CC1 | 10.6% |
| Sc1ccc(-c2ccco2)nn1 | 57.3% |
| O=C(CCl)NC(=O)c1cccc([N+](=O)[O-])c1 | 31.5% |
| CN(C#N)Cc1ccccc1 | 62.8% |
| CC(C)(C)OC(=O)c1cc2ccc(B3OC(C)(C)C(C)(C)O3)cc2[nH]1 | 7.8% |
| Cc1ccc(NC(=O)CN2CCSC2=O)cc1F | 3.32% |
| Cc1ccn(S(=O)(=O)c2ccc(C(C)(C)C)cc2)n1 | 4.34% |
| O=C1SCCN1CC(=O)N1CCCc2ccccc21 | 7.03% |
| Cc1ccc(NC(=O)CCl)cc1S(N)(=O)=O | 17.6% |

| Compound | Inhibition % |
| --- | --- |
| C=CC(=O)N1CCC(NC(C)=O)(c2nc(C)cs2)C1 (centres unmarked) | 5.8% |
| C=CC(=O)N1C[C@@]2(C)CS(=O)(=O)C[C@@]2(C)C1 | 5.67% |
| N#CSc1ccc(NC(=O)CCl)c(F)c1 | 72% |
| Cc1coc(B2OC(C)(C)C(C)(C)O2)c1 | 4.69% |
| NC(=O)Nc1ccc(S(=O)(=O)F)cc1 | 18.9% |
| CC(=O)Nc1ccc(NC(=O)CCl)cc1 | 4.19% |
| O=c1onc(-c2ccccc2)n1Cc1ccncc1 | 1.3% |
| O=C(CCl)Nc1ccc(Br)cc1F | 71.1% |
| C=CC(=O)N(C)C1CCCc2cccnc21 (centres unmarked) | 7.75% |
| C=CC(=O)N1CCc2c(cccc2C(F)(F)F)C1 | -3.37% |
| Cc1ccc(S(=O)(=O)F)c2c1NCCC2 | 4.21% |
| CS(=O)(=O)c1cccc(NC(=O)CCl)c1 | 7.34% |
| COc1ccc2nc(C#N)ccc2c1 | 3.18% |
| Cc1nn(C)c(NS(=O)(=O)C=Cc2ccccc2)c1C | 11.2% |
| Cc1ccccc1CCNC(=O)Cn1cnc(C#N)n1 | 4.99% |
| O=C(CN1C(=O)CCC1=O)Nc1cccc(Cl)c1 | 7.52% |
| CC1CC(N2CC=C(c3ccc(F)cc3)CC2)C(=O)O1 (centres unmarked) | 5.18% |
| C=CC(=O)Nc1nc2cnccn2n1 | 23% |
| Cl.NCC1OB(O)c2ccccc21 (centres unmarked) | 3.67% |
| Cl.O=C(CCl)NCCc1cccc2cccnc12 | 30.3% |
| Cc1cc(C(=O)CCl)c(C)n1C(C)C | 96.9% |
| C=CC(=O)N1CCC(S(=O)(=O)C(C)C)CC1 | 5.57% |
| Cn1c(=O)c2c(nc(Cl)n2CCS(=O)(=O)F)n(C)c1=O | 3.18% |
| O=C1SCCN1CN1CCN(c2ccccc2F)CC1 | 3.81% |
| Cl.O=S(=O)(F)CC1CNCCO1 (centres unmarked) | 11% |

| Compound | Inhibition % |
| --- | --- |
| C=CC(=O)N1Cc2ccccc2OC(C)(C)C1 | 13.6% |
| CC1CC(n2cnc3c2c(=O)n(C)c(=O)n3C)C(=O)O1 (centres unmarked) | 8.16% |
| C=CC(=O)NC1C2CCOC2C12CCCC2 (centres unmarked) | 5.2% |
| O=C(CCl)N1CCNCC1.O=C(O)C(F)(F)F | 7.16% |
| CN(Cc1ccc(Br)cc1)C(=O)CCl | 52.8% |
| C=CC(=O)Nc1ccccn1 | 3.17% |
| O=C(CCCl)Nc1cccc(F)c1 | 5.31% |
| C=CC(=O)NC1COc2c(C)cccc2C1 (centres unmarked) | 10.9% |
| N#Cc1nccn1Cc1ccc(F)cc1F | 68.3% |
| O=C(Nc1ccncc1)N1CCC(C2OCCO2)CC1 | 9.17% |
| O=C(CCl)NC(=O)c1cccs1 | 23.4% |
| C=CC(=O)N(CC)C1CCOC(C)(C)C1 (centres unmarked) | 8.38% |
| O=C(CCl)NCC(=O)c1cccs1 | 15.1% |
| Cc1cc(C=C(C#N)C(=O)NCC2CCCO2)ccc1F (centres unmarked) | 2.68% |
| Cc1ccc(Sc2ccc(NC(=O)CCl)cc2)c(C)c1 | 25.5% |
| O=C(C1CCOCC1)N1CCCCC1CCS(=O)(=O)F (centres unmarked) | 82.4% |
| Nc1cc(N)nc(S)n1 | 6.46% |
| Cl.N[C@@H]1CC[C@H](CS(=O)(=O)F)C1 (racemic) | 22.9% |
| CC1(C)OB(c2cncc(NS(=O)(=O)c3ccccc3)c2)OC1(C)C | 8.59% |
| C=CS(=O)(=O)c1ccccc1 | 9.43% |
| Cc1nc(C=CC(=O)N2CCC(C)(C(=O)O)C2)cs1 (centres unmarked) | 5.72% |
| C=CC(=O)N1CCC(C(=O)N(C)c2ccccc2)C1 (centres unmarked) | 9.62% |
